# What was measured:
# Assay in all cases: PBM binding z-score (relative to random genomic background probes); higher = stronger binding; sequences stand for … in GC…GCGATTGACAGCGTAGAATGAAGG
# [1] = tested on: FXR:RXRa (NR concentration 270 nM, RXRa partner concentration 90 nM)
# Outline: (§1)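 Ligand-free nuclear receptor dimers were bound for 1 h to custom Agilent 4×180K protein-binding microarrays. Detection used antibodies against each partner (one per run). Binding z-scores rest on regression-normalized fluorescence, with random background probes as the reference.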
# [2] = tested on: LXRa:RXRa (NR concentration 270 nM, RXRa partner concentration 90 nM)
# Outline: as §1
# [3] = tested on: LXRa homodimer (NR concentration 270 nM)
# Outline: as §1
# [4] = tested on: LXRb:RXRa (NR concentration 270 nM, RXRa partner concentration 90 nM)
# Outline: as §1
# [5] = tested on: LXRb homodimer (NR concentration 270 nM)
# Outline: as §1
# [6] = tested on: PPARa:RXRa (NR concentration 270 nM, RXRa partner concentration 90 nM)
# Outline: as §1
# [7] = tested on: PPARg:RXRa (NR concentration 180 nM, RXRa partner concentration 90 nM)
# Outline: as §1
# [8] = tested on: PPARg:RXRa 270nM:90nM, anti-RXR (NR concentration 270 nM, RXRa partner concentration 90 nM)
# Outline: as §1
# [9] = tested on: PPARg:RXRa 30nM:10nM, anti-RXR (NR concentration 30 nM, RXRa partner concentration 10 nM)
# Outline: as §1
# [10] = tested on: PPARg:RXRa 90nM:30nM, anti-RXR (NR concentration 90 nM, RXRa partner concentration 30 nM)
# Outline: as §1
# [11] = tested on: PPARg:RXRa DBDmut IVT, anti-RXR (DBD mutation: RXRa K156A/R161A, NR concentration 270 nM, RXRa partner concentration 90 nM)
# Outline: as §1
# [12] = tested on: PPARg:RXRa IVT, anti-PPARg (NR concentration 270 nM, RXRa partner concentration 90 nM)
# Outline: as §1
# [13] = tested on: PPARg DBDmut:RXRa IVT, anti-PPARg (DBD mutation: PPARg1 K132A/R137A, NR concentration 270 nM, RXRa partner concentration 90 nM)
# Outline: as §1
# [14] = tested on: PPARg DBDmut IVT, anti-PPARg (DBD mutation: PPARg1 K132A/R137A, NR concentration 270 nM)
# Outline: as §1
# [15] = tested on: PPARg homodimer (NR concentration 180 nM)
# Outline: as §1
# [16] = tested on: PXR:RXRa (NR concentration 270 nM, RXRa partner concentration 90 nM)
# Outline: as §1
# [17] = tested on: PXR homodimer (NR concentration 270 nM)
# Outline: as §1
# [18] = tested on: RARa:RXR (NR concentration 270 nM, RXRa partner concentration 90 nM)
# Outline: as §1
# [19] = tested on: RARa homodimer (NR concentration 270 nM)
# Outline: as §1
# [20] = tested on: RARb:RXRa (NR concentration 270 nM, RXRa partner concentration 90 nM)
# Outline: as §1
Sequence,PBM binding z-score [1],PBM binding z-score [2],PBM binding z-score [3],PBM binding z-score [4],PBM binding z-score [5],PBM binding z-score [6],PBM binding z-score [7],PBM binding z-score [8],PBM binding z-score [9],PBM binding z-score [10],PBM binding z-score [11],PBM binding z-score [12],PBM binding z-score [13],PBM binding z-score [14],PBM binding z-score [15],PBM binding z-score [16],PBM binding z-score [17],PBM binding z-score [18],PBM binding z-score [19],PBM binding z-score [20]
ATCTCTAGGTAACCAGTTCAGTGAAAGAGAGGAC,0.76,0.635,0.481,0.706,1,1.26,1.06,1.24,0.669,0.873,3.36,3.09,0.836,0.902,1.06,1.19,1.26,1.04,1.15,0.835
CGTCCAAGGTCAATGCTAGGTCATTGAAAGCATT,7.16,6.36,5.55,4.79,1.21,5.28,4.04,4.94,1.89,3.66,3.36,3.99,1.51,0.205,6.45,5.79,3.15,6.69,1.7,5.19
CCTACTGGGCCATTCAGAGGTCATTGAGCATATG,2.93,4.74,6.54,3.65,0.261,4.02,2.49,3.28,1.01,2.38,4,4.21,0.182,-0.178,2.75,4.88,2.54,4.74,0.462,3.14
ACTATTGGTTGACTTAGGGCAACCGATACGACGC,0.0585,0.381,-0.0343,0.201,0.546,0.0767,0.718,0.153,0.181,0.103,-0.408,0.507,0.7,0.813,-0.419,0.245,-0.0405,0.77,-0.0341,0.653
GATACAGAGTCAAGGCCAGAGTACGCGTATTGAT,-0.608,-0.442,-0.531,-0.627,-0.712,-0.293,0.646,-0.0744,-0.0806,-0.0588,-0.108,-0.0303,0.127,-0.418,-0.301,-0.285,-0.253,-0.181,-1.07,0.288
TCTCGGAGGACACAAAAGGTCAGAGCTCGACATC,2.8,4.16,2.83,3.27,0.142,3.53,1.51,2.66,2.44,2.62,1.53,1.65,-0.0324,-0.692,3.51,3.82,0.682,4.29,1.33,4.08
TCGAGTAGGTTAGTCGGGGCGTTCAGCCAACATA,-0.0524,-0.272,-0.481,-0.0286,-1.19,0.148,-0.893,0.268,0.61,0.186,1.73,0.976,-0.368,-0.973,-0.66,-0.237,-0.771,-0.294,-0.96,0.0731
ACTATTAGTTGACTTAGGGCAAACGATACGACGC,0.00537,0.0216,0.165,0.185,0.529,0.325,1.17,0.319,0.276,0.322,0.0351,0.568,1.39,1.52,0.392,0.274,0.0698,0.533,0.0866,0.712
CCTACTGGGCCATCAGGTCCTTGATATCAACGTT,-0.312,-0.421,-0.282,-0.452,-0.521,0.449,0.742,1.4,-0.0903,0.582,3.89,3.63,0.113,-0.684,0.311,-0.471,-0.404,-0.307,0.115,0.33
ATCTATAGGTAACAAGTTCAGTGAAAGAGAGGAC,0.766,1.11,0.709,0.927,0.629,1.64,1.46,1.66,0.781,1.46,2.14,1.83,1.5,1.51,1.15,1.72,1.68,1.74,1.48,1.72
TTACCAAGGTGAAAGTTCGTTGATGCACGCCTTG,1.93,1.83,0.114,1.35,-0.561,4.14,6.03,6.53,4.84,6.63,1.85,4.23,0.268,0.287,0.78,2.73,1.54,2.73,0.264,2.24
CTCGAAAGGTCGGTTGAGGGGAGTATACGGATAA,2.57,1.35,-0.151,1.35,0.377,2.39,0.359,0.861,-0.0851,0.567,-0.0517,0.459,0.19,0.356,0.859,1.51,-0.0252,1.79,-0.0195,3.02
TGTCGGAGGACACGAAGGTCAGAGCTTTCCAGAG,1.23,1.44,-0.131,0.759,-0.905,1.81,0.574,1.14,-0.39,0.47,-0.402,1.54,-0.86,-0.906,1.05,1.79,0.826,1.84,0.146,3.46
TTACCAAGGTTAAGGTCGTTGATCCCTCTGTAGA,4.22,4.15,0.608,2.66,-0.123,3.38,1.85,3.34,1.44,2.99,0.95,2.15,0.246,0.342,1.05,3.04,1.3,3.04,-0.0492,3.04
CCTTACGCGTCACTCCAGGTTATAGCATCGGAGT,1.11,4.05,1.55,1.36,0.803,0.54,0.559,-0.0823,-0.223,-0.192,0.0955,0.368,0.286,1,1.16,0.484,0.825,0.345,0.837,0.333
CTCGAAAGGTAGGTTGAGGTGAGTATACGGATAA,0.719,-0.128,-0.2,-0.0661,-0.508,0.424,0.0538,0.173,0.0647,0.104,-0.151,0.611,0.405,0.253,0.0947,0.293,-0.116,0.461,-0.0281,0.475
TAGCCTAGGTCATTCAAGGGCCAGTATAGAAAGC,4.72,3.99,0.681,2.5,0.527,3.79,1.97,2.25,0.523,1.88,1.4,2.93,0.0741,0.0632,1.31,2.5,0.325,2.93,0.561,3.9
TCTCGGAAGACACGAAGGTCAGAGCTTTCCAGAG,0.883,0.652,-0.454,0.74,-0.988,1.79,0.356,1.57,2.55,1.71,1.64,0.221,-0.344,-0.823,0.689,1.12,-0.144,1.53,-0.631,2.27
CTTCCAAGGTCAAAGGTCAGTGAAGAGATGACGG,8.35,7.17,4.94,6.74,2.43,7.29,11.1,9.09,8.56,10.7,4.31,5.99,1.55,2.25,5.02,7.21,2.73,8.8,3.33,5.92
TCGAGTAGGTTAGGGGGATTCAGAATGGCGTCGA,0.594,0.704,0.047,2.05,5.63,1.63,1.42,3.21,2.01,2.69,2.93,3.21,2.69,5.71,1.41,1.2,0.466,0.482,0.665,1.19
TCTTGTAGATCAAGCAAGTTAAGAAAGCCTGAGT,0.00157,-0.0687,-0.36,-0.0255,-0.715,0.295,-0.623,1.01,2.4,1.72,1.73,0.172,-0.613,-0.0624,-0.466,0.15,0.419,0.014,-0.373,0.115
ACTTACGGGTCGACGAGGTTATAGCACGCGTATA,1.82,1.97,0.124,1.94,0.314,2.97,1.52,1.22,0.608,0.729,0.585,1.14,0.084,0.394,0.944,2.68,0.798,2.75,-0.198,1.82
ACAGACAGGTGAGTGATGGTAACTCAGCTGGACG,0.332,0.668,-0.354,-0.409,-0.477,-0.213,0.554,-0.115,-0.0308,-0.212,0.622,0.347,-0.278,-0.268,0.364,-0.415,-0.0348,-0.241,0.249,0.377
CAAACTAGGTCACCGGAAGGGCAAAGTCCGCATG,4.22,3.85,0.736,2.88,0.171,5.16,8.84,6.95,4.85,6.67,8.45,8.73,1.66,1.37,1.44,3.29,0.241,3.92,0.698,4.47
CCTTCTAGGTCATGGTCAGCTAATCTACAGTATG,3.87,2.77,0.676,2.12,0.355,4.37,5.63,5.39,2.57,4.28,7.22,6.72,1.58,1.21,2.24,1.7,0.327,2.63,1.36,4.08
GGAACGAGGACAAAGTTGATAGCATCTGTCGACG,-0.0589,-0.208,-0.722,-0.455,-0.842,2.4,4.11,5.44,3.91,5.14,1.35,1.44,-0.283,-0.95,-0.0718,-0.043,-0.312,0.0802,0.0714,0.942
AGAATGAGGTTATACGTAGATCAAGGAAGAAAGT,2.5,2.22,0.0848,1.72,0.172,3.25,2.25,2.12,0.826,1.62,4.05,2.17,1.37,0.946,1.39,1.25,0.179,1.97,0.408,1.58
CCTACTGGGCCACAAAAGGTCATTGATTCAGTGA,3.28,5.83,5.25,4.37,0.347,4.79,4.35,4.41,1.88,3.74,5.38,5.41,0.516,0.121,2.8,5.02,1.16,4.9,0.618,3.95
CCTGCTTGGTCAATGGTCAGCTAAAGCAGCTCGC,-0.266,-0.183,-0.536,-0.566,-0.491,-0.243,-0.553,0.82,-0.904,0.17,0.434,-0.107,-1.05,-0.884,0.138,-0.296,-0.881,0.00711,-0.943,1.01

# From the supplement of paper PMC6555819
